From PubChem BioAssay
For part of these data: Entries with a potency or affinity are not part of this list. The source made the active and inactive calls. Unless noted, no rule for the calls is given here.

What was measured:
[1] = antimalarial activity against Dd2 strain (AID 2302;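 active = growth inhibition above 50% at the single 2 µM test dose, taken to imply half-maximal potency below 2 µM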;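 also: 0% = DMSO untreated growth and 100% = chloroquine plus artemisinin killed control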); settings: P. falciparum Dd2 in RBCs, LDH growth readout, 72 h; at 2 µM; stronger effect = higher value
[2] = HepG2 cytotoxicity, primary screen, cytotoxicity control for P. falciparum antimalarial project, cell-based, ATP luminescence (AID 2303;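 active = inhibition above 50%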;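 also: 0% = DMSO wells and 100% = digitonin-killed cells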); settings: HepG2 viability, 24-48 h, at 10 µM, stronger effect = higher value
[3] = biological target: L-lactate dehydrogenase (Plasmodium falciparum (isolate CDC / Honduras)) (UniProt Q27743); test: PfLDH activity inhibition – cell lysate, 3D7 strain, counter-screen for P. falciparum growth inhibition project (AID 2304);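 also: 0% = vehicle and 100% = reference inhibitor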; settings: P. falciparum 3D7 crude extract, LDH APAD/NBT absorbance; at 2 µM; stronger effect = higher value
[4] = inhibition of 3D7 malaria parasite growth – strain 3D7 (AID 2306);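 also: 0% = DMSO wells and 100% = chloroquine plus artemisinin control wells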; settings: P. falciparum 3D7 erythrocytic growth, LDH absorbance, 72 h; at 2 µM; stronger effect = higher value
[5] = biological target: Calcium-dependent protein kinase 1 (Plasmodium falciparum (isolate 3D7)) (UniProt P62344); test: PfCDPK1 kinase inhibitors, biochemical, TCAMS library (AID 1159585; cut-off not given, nearly all actives have IC50 up to about 0.98 µM;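 also: inhibitors leave more ATP so luminescence rises with inhibition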); settings: recombinant PfCDPK1, Kinase-Glo ATP depletion luminescence
[6] = biological target: Plasmodium falciparum protein kinase 6 (PK6, PF3D7_1337100) (UniProt Q8IDW1); test: PfPK6 kinase inhibitors, biochemical, TCAMS library (AID 1159586); settings: recombinant PfPK6, Kinase-Glo ATP depletion luminescence
[7] = biological target: Protein kinase 7 (PK7), Plasmodium falciparum 3D7 (PF3D7_0213400) (UniProt Q7YTF7); test: inhibition of Plasmodium PK7 catalytic activity – biochemical, TCAMS antimalarial set, Kinase-Glo luminescence (AID 1159587); settings: recombinant PfPK7, Kinase-Glo ATP depletion luminescence
[8] = biological target: Calcium-dependent protein kinase 4 (Plasmodium falciparum (isolate 3D7)) (UniProt Q8IBS5); test: PfCDPK4 kinase inhibitors, biochemical, TCAMS library (AID 1159588; cut-off not given, nearly all actives have IC50 up to about 0.91 µM); settings: recombinant PfCDPK4, Kinase-Glo ATP depletion luminescence
Sequence of Calcium-dependent protein kinase 4 (Plasmodium falciparum (isolate 3D7)) (Q8IBS5 whole entry, looked up): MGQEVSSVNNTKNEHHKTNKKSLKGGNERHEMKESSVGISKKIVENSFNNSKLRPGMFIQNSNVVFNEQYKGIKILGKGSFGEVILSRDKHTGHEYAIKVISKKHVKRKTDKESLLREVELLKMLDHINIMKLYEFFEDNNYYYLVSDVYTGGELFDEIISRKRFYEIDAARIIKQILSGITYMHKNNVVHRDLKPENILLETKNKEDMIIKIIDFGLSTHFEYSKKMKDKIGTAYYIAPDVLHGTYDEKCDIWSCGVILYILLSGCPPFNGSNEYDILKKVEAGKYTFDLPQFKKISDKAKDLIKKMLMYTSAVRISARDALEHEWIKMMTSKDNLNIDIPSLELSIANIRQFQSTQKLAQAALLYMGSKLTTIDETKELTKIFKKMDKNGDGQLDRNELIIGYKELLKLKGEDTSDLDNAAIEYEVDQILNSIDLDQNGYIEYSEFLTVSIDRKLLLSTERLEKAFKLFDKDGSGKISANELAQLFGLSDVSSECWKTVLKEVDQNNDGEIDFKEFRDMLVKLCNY

Sequence of Protein kinase 7 (PK7), Plasmodium falciparum 3D7 (PF3D7_0213400) (Q7YTF7 1-343): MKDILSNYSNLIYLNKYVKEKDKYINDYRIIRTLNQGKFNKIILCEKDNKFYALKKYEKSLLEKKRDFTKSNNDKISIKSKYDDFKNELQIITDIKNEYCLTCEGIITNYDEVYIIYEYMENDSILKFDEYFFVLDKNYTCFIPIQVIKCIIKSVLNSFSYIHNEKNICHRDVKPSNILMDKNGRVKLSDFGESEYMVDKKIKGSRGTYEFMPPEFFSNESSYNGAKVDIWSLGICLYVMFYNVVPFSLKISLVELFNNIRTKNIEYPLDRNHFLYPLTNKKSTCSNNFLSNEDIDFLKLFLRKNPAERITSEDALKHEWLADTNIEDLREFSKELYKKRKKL
Sequence of Plasmodium falciparum protein kinase 6 (PK6, PF3D7_1337100) (Q8IDW1 1-305): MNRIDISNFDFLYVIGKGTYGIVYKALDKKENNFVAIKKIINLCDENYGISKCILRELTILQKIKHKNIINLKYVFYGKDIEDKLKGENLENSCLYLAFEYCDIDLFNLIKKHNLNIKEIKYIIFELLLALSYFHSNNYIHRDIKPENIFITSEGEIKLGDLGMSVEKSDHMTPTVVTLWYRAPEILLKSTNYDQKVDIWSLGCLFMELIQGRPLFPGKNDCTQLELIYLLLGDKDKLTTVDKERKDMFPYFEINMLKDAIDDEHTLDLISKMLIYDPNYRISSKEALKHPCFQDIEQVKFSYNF
Sequence of L-lactate dehydrogenase (Plasmodium falciparum (isolate CDC / Honduras)) (Q27743 whole entry, looked up): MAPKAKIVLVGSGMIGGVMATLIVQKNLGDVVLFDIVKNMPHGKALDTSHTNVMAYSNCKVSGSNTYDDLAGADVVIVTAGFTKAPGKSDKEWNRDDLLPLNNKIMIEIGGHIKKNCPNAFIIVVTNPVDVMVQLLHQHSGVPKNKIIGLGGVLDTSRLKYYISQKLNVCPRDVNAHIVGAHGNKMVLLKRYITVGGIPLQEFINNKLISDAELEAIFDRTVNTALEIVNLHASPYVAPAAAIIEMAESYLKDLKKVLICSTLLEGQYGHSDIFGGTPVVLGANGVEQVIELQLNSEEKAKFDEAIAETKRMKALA
Sequence of Calcium-dependent protein kinase 1 (Plasmodium falciparum (isolate 3D7)) (P62344 whole entry, looked up): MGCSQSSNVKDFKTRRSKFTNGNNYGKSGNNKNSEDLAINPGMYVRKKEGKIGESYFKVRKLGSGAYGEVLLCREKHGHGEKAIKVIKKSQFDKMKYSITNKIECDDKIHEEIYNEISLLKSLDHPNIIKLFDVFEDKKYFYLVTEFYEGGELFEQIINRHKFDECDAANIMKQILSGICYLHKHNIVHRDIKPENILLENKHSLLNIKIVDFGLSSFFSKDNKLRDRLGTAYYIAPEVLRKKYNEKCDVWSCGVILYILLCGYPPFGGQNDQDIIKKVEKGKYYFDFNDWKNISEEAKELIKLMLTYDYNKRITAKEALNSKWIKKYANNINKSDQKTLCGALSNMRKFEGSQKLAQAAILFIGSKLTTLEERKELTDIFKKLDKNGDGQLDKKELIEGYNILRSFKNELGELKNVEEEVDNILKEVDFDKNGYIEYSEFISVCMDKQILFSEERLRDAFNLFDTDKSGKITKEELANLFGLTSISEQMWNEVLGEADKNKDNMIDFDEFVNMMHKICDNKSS

CC(Cc1ccc(NC(=O)c2ccc(CNCCCCc3ccccc3)cc2)cc1)NCCc1cccc(Cl)c1 (configuration not stated)
active: growth inhibition [1] 96% | inhibition [2] 100% | growth inhibition [4] 100%
inactive: inhibition [3] -1% | outcome [5] | outcome [6] | outcome [7] | outcome [8]

Cc1nc2nc(N)nc(N)c2c(C)c1Cc1c(Cl)cccc1Cl
inactive: growth inhibition [1] 5% | inhibition [2] 7% | inhibition [3] -1% | outcome [5] | outcome [6] | outcome [7] | outcome [8]
active: growth inhibition [4] 94%

Cc1c(S(=O)(=O)Nc2ccc3nccc(N4C[C@@H](C)N[C@@H](C)C4)c3c2)sc2ccc(Cl)cc12
inactive: growth inhibition [1] -4% | inhibition [2] -8% | inhibition [3] 5% | outcome [5] | outcome [6] | outcome [7] | outcome [8]
active: growth inhibition [4] 92%

O=C(Nc1ccc2c(c1)CCN(C1CCC1)CC2)c1ccc(-c2cn3ccccc3n2)cc1
active: growth inhibition [4] 102%
inactive: growth inhibition [1] 42% | inhibition [2] 13% | inhibition [3] 2% | outcome [5] | outcome [6] | outcome [7] | outcome [8]

Cc1nnsc1C(=O)Nc1cccc(-c2ccc(-c3nc4ccccc4[nH]3)cc2)c1
active: growth inhibition [1] 58% | growth inhibition [4] 100%
inactive: inhibition [2] 48% | inhibition [3] 0% | outcome [5] | outcome [6] | outcome [7] | outcome [8]

Cc1cc(F)ccc1Nc1nc(N(C)c2ccccc2)c2cccc(OCCO)c2n1
active: growth inhibition [1] 94% | growth inhibition [4] 95%
inactive: inhibition [2] 34% | inhibition [3] 0% | outcome [5] | outcome [6] | outcome [7] | outcome [8]

Cc1cccc2[nH]c(-c3cccc(-c4ccc(CNCCc5ccncc5)cc4)c3)nc12
inactive: inhibition [2] 40% | inhibition [3] -2% | outcome [5] | outcome [6] | outcome [7] | outcome [8]
active: growth inhibition [1] 100% | growth inhibition [4] 100%

COc1cc(-n2cnc3cc(-c4ccc(Cl)cc4)sc3c2=O)ccc1OCCN1CCC(c2cccc(NC(C)=O)c2)CC1
inactive: inhibition [3] -4% | outcome [5] | outcome [6] | outcome [7] | outcome [8]
active: growth inhibition [1] 80% | inhibition [2] 61% | growth inhibition [4] 99%

CC(=O)c1ccccc1OCCSc1nnc(Cc2cccs2)n1C1CCCCC1
inactive: growth inhibition [1] 1% | inhibition [2] 19% | inhibition [3] -5% | outcome [5] | outcome [6] | outcome [7] | outcome [8]
active: growth inhibition [4] 87%

O=C(NCCCCN1CCC(c2ccc3c(c2OCCCO)CCCC3)CC1)c1ccc(-c2ccc(C(F)(F)F)cc2)cc1
active: growth inhibition [1] 53% | inhibition [2] 98% | growth inhibition [4] 83%
inactive: inhibition [3] 1% | outcome [5] | outcome [6] | outcome [7] | outcome [8]

COc1ccc(NC(=O)/C=C/c2ccc(-c3ccc(-c4noc(C)n4)cc3)cc2)cc1OCCN(C)C
active: growth inhibition [4] 81%
inactive: growth inhibition [1] 31% | inhibition [2] 14% | inhibition [3] -3% | outcome [5] | outcome [6] | outcome [7] | outcome [8]

O=C(N[C@H]1CCN(CCc2ccc(O[C@H]3CCNC3)c(Cl)c2)C1)c1ccc(Cl)c(Cl)c1
inactive: growth inhibition [1] -1% | inhibition [2] 26% | inhibition [3] 2% | outcome [5] | outcome [6] | outcome [7] | outcome [8]
active: growth inhibition [4] 101%

O=C(Cc1cnc[nH]1)Nc1ccc(-c2ccc(-c3nc4ccccc4[nH]3)s2)cc1
inactive: growth inhibition [1] 34% | inhibition [2] 44% | inhibition [3] 1% | outcome [5] | outcome [6] | outcome [7] | outcome [8]
active: growth inhibition [4] 90%

O=C(NCCc1ccc(Cl)c(Cl)c1)[C@@H]1CCCN1C(=O)c1ccc(O)c(-c2ccc(Cl)c(Cl)c2)c1
inactive: inhibition [2] -2% | inhibition [3] -2% | outcome [5] | outcome [6] | outcome [7] | outcome [8]
active: growth inhibition [1] 99% | growth inhibition [4] 99%

Cc1cccc2[nH]c(-c3cccc(-c4ccc(C(=O)NCCc5ccc(O)c(=O)[nH]5)cc4)c3)nc12
active: growth inhibition [4] 85%
inactive: growth inhibition [1] 30% | inhibition [2] 20% | inhibition [3] -1% | outcome [5] | outcome [6] | outcome [7] | outcome [8]

Cc1cccc2[nH]c(-c3ccc(-c4ccc(CNCCNC(=O)c5ccnn5C)cc4)cc3)nc12
inactive: inhibition [2] 29% | inhibition [3] -2% | outcome [5] | outcome [6] | outcome [7] | outcome [8]
active: growth inhibition [1] 98% | growth inhibition [4] 102%

Cc1ccc(CNC(=O)[C@H](Cc2ccccc2)Nc2cc(C)nc(NCc3ccccc3C)n2)cc1
inactive: inhibition [2] 23% | inhibition [3] 0% | outcome [5] | outcome [6] | outcome [7] | outcome [8]
active: growth inhibition [1] 50% | growth inhibition [4] 97%

COc1cccc(CNC(=O)c2cccc(-c3ccc(CN4CCC(N5CCCC5)CC4)cc3)n2)c1
inactive: inhibition [2] 16% | inhibition [3] 1% | outcome [5] | outcome [6] | outcome [7] | outcome [8]
active: growth inhibition [1] 76% | growth inhibition [4] 101%

CCOc1ccc2c(NN=Cc3ccccn3)cc(C)nc2c1
inactive: growth inhibition [1] 1% | inhibition [2] 19% | inhibition [3] -3% | outcome [5] | outcome [6] | outcome [7] | outcome [8]
active: growth inhibition [4] 98%

C[C@@H]1CN(c2cnn(Cc3ccc(NC(=O)Nc4cccc(C(F)(F)F)c4)cc3)c(=O)c2Cl)C[C@H](C)N1
active: growth inhibition [4] 86%
inactive: growth inhibition [1] 31% | inhibition [2] -10% | inhibition [3] -7% | outcome [5] | outcome [6] | outcome [7] | outcome [8]

N=c1n(CCN2CCCC2)c2ccccc2n1CC(O)c1ccc(Cl)c(Cl)c1 (configuration not stated)
active: growth inhibition [4] 100%
inactive: growth inhibition [1] 6% | inhibition [2] 36% | inhibition [3] 5% | outcome [5] | outcome [6] | outcome [7] | outcome [8]

CCOc1cc2ncnc(Nc3ccc(OCc4ccccc4Br)c(OC)c3)c2cc1OCC
inactive: inhibition [2] 1% | inhibition [3] 1% | outcome [5] | outcome [6] | outcome [7] | outcome [8]
active: growth inhibition [1] 82% | growth inhibition [4] 100%

O=S(=O)(Nc1cccc(CCN2CCCCC2CCN2CCCC2)c1)c1ccc(Oc2ccccc2)cc1 (configuration not stated)
inactive: growth inhibition [1] 1% | inhibition [3] -2% | outcome [5] | outcome [6] | outcome [7] | outcome [8]
active: inhibition [2] 52% | growth inhibition [4] 94%

Cc1cc(N2CCCC2)nc(Nc2ccc(NC(=O)c3ccccc3F)cc2)n1
active: growth inhibition [4] 98%
inactive: growth inhibition [1] 44% | inhibition [2] 36% | inhibition [3] -3% | outcome [5] | outcome [6] | outcome [7] | outcome [8]

Cc1cccc(-c2ccc(NC(=O)Nc3ccc4nccc(N5CCN(C)CC5)c4c3)cc2C)n1
inactive: inhibition [2] 4% | inhibition [3] -3% | outcome [5] | outcome [6] | outcome [7] | outcome [8]
active: growth inhibition [1] 95% | growth inhibition [4] 101%

CC(=O)N(C)/N=C/[C@H](CCc1ccccc1)NC(=O)[C@H](CC(C)C)NC(=O)c1cccc(OCCN2CCOCC2)c1
inactive: inhibition [2] 5% | inhibition [3] 5% | outcome [5] | outcome [6] | outcome [7] | outcome [8]
active: growth inhibition [1] 65% | growth inhibition [4] 89%

COc1cc(-c2cc3cc(Cl)c(Cl)cc3[nH]2)ccc1C(=O)NC1CCN(Cc2ccccc2)CC1
active: growth inhibition [1] 101% | growth inhibition [4] 102%
inactive: inhibition [2] 12% | inhibition [3] -3% | outcome [5] | outcome [6] | outcome [7] | outcome [8]

O=C(/C=C/c1ccc(Cl)c(Cl)c1)NCCCCCN1CCC(NC(=O)c2cccc(Cl)c2)CC1
active: growth inhibition [4] 98%
inactive: growth inhibition [1] 23% | inhibition [2] 12% | inhibition [3] -6% | outcome [5] | outcome [6] | outcome [7] | outcome [8]

COc1ccc(NC(=O)Nc2ccc(-c3ccccc3)cc2Cl)cc1N1CCN(C)CC1
active: growth inhibition [4] 90%
inactive: growth inhibition [1] 30% | inhibition [2] 40% | inhibition [3] 0% | outcome [5] | outcome [6] | outcome [7] | outcome [8]

C(=C(c1cccs1)c1cccs1)c1ccc(CNC2CCN(Cc3ccccc3)CC2)cc1
inactive: growth inhibition [1] 21% | inhibition [2] 40% | inhibition [3] 4% | outcome [5] | outcome [6] | outcome [7] | outcome [8]
active: growth inhibition [4] 98%

CCOC(=O)CN(c1ccc(Br)cc1OCCOc1cc(Br)ccc1N(CC(=O)OCC)C(C)C(=O)OCC)C(C)C(=O)OCC (configuration not stated)
active: growth inhibition [4] 94%
inactive: growth inhibition [1] 6% | inhibition [2] -15% | inhibition [3] 6% | outcome [5] | outcome [6] | outcome [7] | outcome [8]

COc1ccccc1NC(=O)Nc1cccc(-c2cccc(-c3nc4ccc(C(F)(F)F)cc4[nH]3)c2)c1
active: growth inhibition [1] 97% | growth inhibition [4] 101%
inactive: inhibition [2] 21% | inhibition [3] 5% | outcome [5] | outcome [6] | outcome [7] | outcome [8]

CN(C)CCOc1ccc(NC(=O)Nc2ccnc3c(Br)cccc23)cc1Cl
inactive: growth inhibition [1] 25% | inhibition [2] 10% | inhibition [3] 0% | outcome [5] | outcome [6] | outcome [7] | outcome [8]
active: growth inhibition [4] 97%

O=c1[nH]ccc2nc(N[C@@H]3CCNC3)nc(Nc3cccc(S(=O)(=O)N4CCOCC4)c3)c12
active: growth inhibition [1] 98% | growth inhibition [4] 90%
inactive: inhibition [2] 0% | inhibition [3] 4% | outcome [5] | outcome [6] | outcome [7] | outcome [8]

O=C(Nc1ccc(C(F)(F)F)cc1)c1ccc(S(=O)(=O)NC2CCCN(CC3CCCCC3)C2)cc1 (configuration not stated)
active: growth inhibition [4] 99%
inactive: growth inhibition [1] -1% | inhibition [2] 45% | inhibition [3] -5% | outcome [5] | outcome [6] | outcome [7] | outcome [8]

O=C(Nc1cccc(-c2ccc(-c3nc4ccc(C(F)(F)F)cc4[nH]3)cc2)c1)c1csnn1
active: growth inhibition [1] 93% | growth inhibition [4] 98%
inactive: inhibition [2] 23% | inhibition [3] 3% | outcome [5] | outcome [6] | outcome [7] | outcome [8]

COc1ccc(N2C(=O)C3C(C2=O)C2(C)c4ccccc4C3(C)c3ccccc32)c([N+](=O)[O-])c1 (configuration not stated)
active: growth inhibition [1] 54% | growth inhibition [4] 99%
inactive: inhibition [2] 11% | inhibition [3] 7% | outcome [5] | outcome [6] | outcome [7] | outcome [8]

O=C1OC2(CN1CC1CCN(Cc3ccc(-n4ccnc4)cc3)C1)c1ccccc1-c1ccccc12 (configuration not stated)
active: growth inhibition [4] 96%
inactive: growth inhibition [1] -5% | inhibition [2] 25% | inhibition [3] -2% | outcome [5] | outcome [6] | outcome [7] | outcome [8]

CCCC1N=C(N)N=C(N)N1c1ccccc1 (configuration not stated)
active: growth inhibition [4] 93%
inactive: growth inhibition [1] -3% | inhibition [2] -4% | inhibition [3] -6% | outcome [5] | outcome [6] | outcome [7] | outcome [8]
